FMDV inh: foot and mouth disease virus antiviral activity. Potency, µM (highest dose often 57.9 µM), inactives show top-dose activity change, negative = inhibition, actives largely listed as inhibitors. 1.2% of 410,000 active. FMDV antiviral cell-based qHTS; calls by dose curve; tested in HEK293T cells; further: read-out not given here; potency means the concentration at half of the fitted maximal effect; on the % scale 0 is the no-effect control and ±100 the full control effect; nearly all actives have a fitted effect of over 45% in size
Vaccinia Venus: inhibitors of vaccinia virus (Venus reporter); Vaccinia virus Venus reporter expression, fluorescence; Potency, µM (highest dose often 36.5 µM), for inactives: at the highest dose activity change, negative = inhibition, actives largely listed as inhibitors; 0.46% of 330,000 active; AID 720580; calls by dose curve; tested in A549 cells; further: potency means the concentration at half of the fitted maximal effect; on the % scale 0 is the no-effect control and ±100 the full control effect; nearly all actives have a fitted effect of over 30% in size
HCMV antiviral: human cytomegalovirus inhibition; HFF cells, HCMV-luciferase reporter, 72 h; active compounds read low; activity change, negative = inhibition, % at 57.5 µM; 4.5% of 410,000 active; in the data active means activity change below about -60%; inconclusive means no clear call, values can overlap the other calls; inactive means above about -39%; further: on the % scale 0 is the no-effect control and ±100 the full control effect
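Inhibition of viral replication was scored as loss of reporter luminescence in HFFs infected with HCMV-luciferase (MOI 1 PFU/cell) for 72 h; compounds tested at 2 doses, normalized to buffer and Salinomycin controls.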
HCV inh: HCV inhibition; Huh7.5.1 HCVcc-Cre infection, luciferase reporter, 44 h; 3.4% of 340,000 active; Potency, µM (titrated, usually from 41.8 µM), for inactives: at the highest dose activity change, negative = inhibition, hits mostly inhibitors; AID 651820; further: potency means the concentration at half of the fitted maximal effect; on the % scale 0 is the no-effect control and ±100 the full control effect
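Compounds are dispensed onto cells plated 4 h earlier at 1,000 per well, with HCVcc-Cre virus (about 0.5 moi) added next. Following 44 h of culture, luminescent signal is measured for 15 sec after 15 min with substrate at room temperature.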
VACV mCherry inh: vaccinia inhibition (mCherry reporter); Vaccinia virus mCherry reporter infection, fluorescence; Potency, µM (titrated, usually from 36.5 µM), without a hit: at the highest dose activity change, negative = inhibition, hits mostly inhibitors; 0.63% of 310,000 active; AID 720579; calls by dose curve; tested in A549 cells; further: potency means the concentration at half of the fitted maximal effect; on the % scale 0 is the no-effect control and ±100 the full control effect; nearly all actives have a fitted effect of over 35% in size
HCV confirm: HCV inhibition, cherry-pick confirmation; shares compounds with HCV inh; HCVcc-Cre infectious virus cell assay, luciferase, inhibition; Potency, µM (top dose mostly 41.8 µM), for the others: top-dose activity, negative = inhibition, usual class: inhibitors; 78% of 640 active; further: potency means the concentration at half of the fitted maximal effect; nearly all actives have a fitted effect of over 80% in size
HCV cytotox: counter-screen for HCV inhibitors: host cell cytotoxicity; shares compounds with HCV inh; HCV host cell line cytotoxicity counterscreen; Potency, µM (series often up to 41.8 µM), without a hit: at the top dose activity change, negative = cytotoxicity, hits mostly inhibitors; 22% of 640 active; AID 720576;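 further: potency means the concentration at half of the fitted maximal effect; 44 h compound exposure; on the % scale 0 is the no-effect control and ±100 the full control effect; nearly all actives have a fitted effect of over 55% in size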
* hit, by the source's call; i = inactive; u = inconclusive; x = no result shown. Only some compounds are listed: those with a hit (about 7.3% of all), similar ones and a draw of the others. Unless noted, the call rests on the fitted dose curve; in most records, active means well fitted curve in the direction sought with a large enough effect; inconclusive means small, poorly fitted or top-dose-only effect, or another doubt; inactive means no such curve, though single readings can be large; an effect the other way counts as inactive or inconclusive.

SMILES | FMDV inh | Vaccinia Venus | HCMV antiviral | HCV inh | VACV mCherry inh | HCV confirm | HCV cytotox
Cc1ccccc1C(=O)Nc1ccccc1-c1nnn(CC(=O)Nc2ccc3c(c2)OCCO3)n1 | u | x | -30 | 5µM* | x | u | -11%
CC[n+]1c(/C=C2\Sc3ccccc3N2C)ccc2cccc(C)c21 | 4.5µM* | i | -101* | 2.8µM* | 14µM* | 2.5µM* | 2.5µM*
COc1ccc(CN2CCC3(CC2)c2ccccc2[C@@H](NC(=O)c2ccco2)[C@@H]3OC)c(O)c1 | -6% | -3% | x | x | -17% | x | x
O=C(Nc1cc(F)ccc1F)N1CC(=O)N2[C@@H](CO)[C@H](c3ccc(Br)cc3)[C@@H]2C1 | x | x | 4 | x | x | x | x
Cc1ccc2c(c1)c1c(n2CC(O)CNC2CCCCC2)CCCC1 (stereo unspecified) | -27% | u | -105* | 4.5µM* | u | 13µM* | -97%
CCC1C(=O)NCCN1Cc1ccc2c(c1)CN(Cc1ccc(F)c(OC)c1)CCO2 (stereo unspecified) | -17% | 5% | x | x | -8% | x | x
O=C(NC1CC(=O)N(c2ccc(F)cc2)C1)c1ccco1 (stereo unspecified) | -20% | -7% | 21 | x | -8% | x | x
Cc1cccc(CS(=O)(=O)c2ncc(Cl)c(C(=O)Nc3c(C)cccc3C)n2)c1 | -11% | x | u | 6.3µM* | x | 10µM* | 28µM*
C#CCOCCOCCOCCNc1nc(N2CCN(C(=O)CCCCCCCCCCNC(=O)[C@H](CCCCN)n3cc(CCO)nn3)CC2)nc(N2CCN(C(=O)CCCCCCCCCCNC(=O)[C@H](CCCCN)n3cc(CCO)nn3)CC2)n1 | -11% | u | x | 8% | i | x | x
O=C(NS(=O)(=O)Oc1ccc(Cl)cc1)OC[C@@H]1CCCN2CCCC[C@H]12 | -15% | -5% | u | 12% | -10% | x | x
CCOc1ccc(CCNc2nc3c(c(=O)n(C)c(=O)n3C)n2CC)cc1OCC | -25% | x | -97* | 5.6µM* | x | 6.3µM* | 14µM*
CC(=O)N1CCN(Cc2nc3cc(NC(=O)c4ccc(Cl)cc4)ccc3n2C)CC1 | u | -22% | -80* | 3.5µM* | -7% | 14µM* | 22µM*
CC1=NOC(=O)/C1=C\c1ccc(-c2ccc(Cl)c(C(=O)O)c2)o1 | 2% | 6% | 2 | 32% | -10% | x | x
Cn1c(-c2ccccc2)cccc1=O | 11% | x | 33 | 8% | x | x | x
c1ccc(Nc2nc(NCc3ccco3)c3ccccc3n2)cc1 | 14µM* | u | -66* | 4µM* | i | 14µM* | 25µM*
N#CC(=Cc1ccc(-c2ccccc2)cc1)C(=O)c1ccccc1 | -1% | 6% | 43 | x | 35% | x | x
OC1(c2cccnc2)CCN(Cc2ccc3c(c2)CN(Cc2cccc4nccnc24)CCO3)CC1 | 0% | -15% | x | x | -23% | x | x
O=[N+]([O-])c1ccc(S(=O)(=O)CC(CN2CCCCC2)N2CCCCC2)cc1 (stereo unspecified) | 18µM* | x | -25 | 4.5µM* | x | 11µM* | 20µM*
Cc1ccccc1NC(=O)CSc1nc2ccccc2c(=O)n1C | u | -16% | -40 | 3.2µM* | -13% | 8.9µM* | 14µM*
Cc1ncc2c(c1CNS(=O)(=O)N(C)C)CCN(C(=O)c1[nH]c3ccc(Cl)cc3c1C)C2 | -21% | -12% | x | x | -14% | x | x
CC(=O)OCC1OC(OC2C[C@]3(C)C(CC(O)C4C([C@](C)(CCC=C(C)C)OC5OC(CO)C(O)C(O)C5O)CC[C@]43C)[C@@]3(C)CCC(O)C(C)(C)C23)C(O[C@@H]2OC(C)C(O)C(O)C2O)C(O)C1O (stereo partly specified) | -23% | 0% | x | 29% | -17% | x | x
CC(C)(C)C1CCc2c(sc3ncn(N)c(=N)c23)C1 (stereo unspecified) | u | x | u | u | x | 6.3µM* | u
COC1C(O)C(C)OC(OC2CCC3(C)C(CCC4C3C(O)CC3(C)C(C5=CC(=O)OC5)CCC43O)C2)C1O (stereo unspecified) | -21% | 0.35µM* | -99* | 1.6µM* | 0.25µM* | 1.1µM* | u
Clc1ccc2c(Cl)cc[n+](CCC3CCCCC3)c2c1 | x | -8% | x | x | 37% | x | x
C[C@@H]1CN(Cc2ccc3c(c2)CN(Cc2cn[nH]c2-c2ccccc2)CCO3)C[C@H](C)O1 | -8% | -5% | x | x | -14% | x | x
Nc1ccnc2c1ncn2[C@@H]1O[C@H](CO)[C@@H](O)[C@H]1O | 7% | u | x | x | u | x | x

Screening data from PubChem.
